Results filed as inconclusive are left out. Active and inactive are the calls of the source. Calls come from the whole dose curve; as a rule, active = well fitted curve in the direction sought with a large enough effect; inconclusive = small, poorly fitted or top-dose-only effect, or another doubt; inactive = no such curve, though single readings can be large; an effect the other way counts as inactive or inconclusive. Non-standard residues stand in square brackets, D forms with d. Residues, ends and D or L forms follow the SMILES beside them.
Columns and labels:
[1] = BET inhibitor-based combinations targeting novel dependencies in MECOM-rearranged (r) AML: SET-2 cell line (AID 2202231); details: SET-2 AML cells viability, CellTiter-Glo luminescence, 48 h; viability: hits give low values, concentration not given here; note: nearly all actives have a fitted effect of over 35% in size;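 for viability: plate controls were DMSO treated cells for no effect and wells without cells for full effect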
Method in brief: (§1)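 Each compound was tested at eleven concentrations on cells seeded at 500/well. After two days' incubation, ATP-based luminescence reported viability; responses relative to DMSO and blank wells yielded AUC and cell-line-centred Z-AUC.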

[2] = BET inhibitor-based combinations targeting novel dependencies in MECOM-rearranged (r) AML: HNT-34 cell line (AID 2202234); details: HNT-34 AML viability, CellTiter-Glo luminescence, 48 h; series mostly up to 46 µM; note: nearly all actives have a fitted effect of over 35% in size;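 for viability (% of control): plate controls were vehicle wells for no effect and cell-free wells for full effect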
Method in brief: (§2)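 First, 500 cells per well were seeded; next, drugs were pinned as 11-point doses; then plates sat 48 hr in the incubator; finally CellTiter-Glo was added and luminescence read, with AUC and Z-AUC computed.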

[3] = BET inhibitor-based combinations targeting novel dependencies in MECOM-rearranged (r) AML: UCSD-AML1 cell line (AID 2202235); details: UCSD-AML1 AML cells viability, CellTiter-Glo, 48 h; series mostly up to 46 µM; note: nearly all actives have a fitted effect of over 40% in size;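 for viability (% of control): plate controls were DMSO vehicle wells for no effect and blank wells for full effect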
Method in brief: as §2

[4] = BET inhibitor-based combinations targeting novel dependencies in MECOM-rearranged (r) AML: AML-191 cell line (AID 2202236; note: nearly all actives have a fitted effect of over 35% in size;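 for viability (% of control): plate controls were vehicle wells for no effect and wells without cells for full effect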); details: AML-191 viability, CellTiter-Glo luminescence, 48 h; series mostly up to 46 µM
Method in brief: as §1

[5] = BET inhibitor-based combinations targeting novel dependencies in MECOM-rearranged (r) AML: AML-194 cell line (AID 2202237; note: nearly all actives have a fitted effect of over 40% in size;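 for viability (% of control): plate controls were vehicle wells for no effect and wells without cells for full effect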); details: AML-194 (MECOM-r AML) viability, CellTiter-Glo, 48 h; series mostly up to 46 µM
Method in brief: as §1

[6] = BET inhibitor-based combinations targeting novel dependencies in MECOM-rearranged (r) AML: MV-4-11 cell line (AID 2202233); details: MV-4-11 AML viability, CellTiter-Glo luminescence, 48 h; series mostly up to 46 µM; note: nearly all actives have a fitted effect of over 45% in size
Method in brief: as §2

[7] = BET inhibitor-based combinations targeting novel dependencies in MECOM-rearranged (r) AML: OCI-AML3 cell line (AID 2202232); details: CellTiter-Glo luminescence, 48 h; Potency: OCI-AML3 viability; series mostly up to 46 µM; note: nearly all actives have a fitted effect of over 35% in size;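 for viability (% of control): plate controls were DMSO vehicle wells for no effect and wells without cells for full effect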
Method in brief: as §1
Potency is the fitted concentration of half-maximal effect.

O=C(Nc1nccs1)C(c1cc(F)ccc1O)N1Cc2ccccc2C1=O (stereo not given)
active: Potency [1] 18.6 µM | Potency [2] 16.6 µM
inactive: Potency [3] | Potency [4] | Potency [5]

COc1ccc(S(=O)(=O)NCc2ccc(C(=O)NCCc3ccc(Cl)cn3)cc2)cc1
inactive: viability [1] 98% | Potency [2] | Potency [3] | Potency [4] | Potency [5]

CCCCCCCCCCCC(CC1OC(=O)C1CCCCCC)OC(=O)C(CC(C)C)NC=O (stereo not given)
active: Potency [6] 0.742 µM
inactive: viability [1] 98.6% | Potency [3] | Potency [4] | Potency [5]

NS(=O)(=O)c1ccc(Cc2c(-c3cccc(-c4ccccc4)c3)nn(-c3nc(C(=O)O)cs3)c2CC2CC2)cc1
inactive: viability [1] 106% | Potency [2] | Potency [3]
active: Potency [4] 7.42 µM

COc1ccc(S(=O)(=O)N2CCc3cccc(-c4ccncc4)c32)cc1
active: Potency [1] 1.66 µM | Potency [6] 1.18 µM | Potency [4] 1.05 µM | Potency [5] 0.934 µM

C[C@H]1CN(C2COC2)CCN1c1ccc(Nc2cc(-c3ccnc(N4CCn5c(cc6c5CC(C)(C)C6)C4=O)c3CO)cn(C)c2=O)nc1
inactive: viability [1] 121% | Potency [4] | Potency [5]
active: Potency [6] 14.8 µM

O=C1S/C(=C\c2ccc(OCc3cccc(B(O)O)c3)cc2)C(=O)N1Cc1ccc(F)cc1
inactive: viability [1] 87.6% | Potency [3] | Potency [5]
active: Potency [6] 18.6 µM | Potency [4] 18.6 µM

Cc1nc(NC(=O)N2CCC[C@H]2C(N)=O)sc1-c1csc(C(C)(C)C)n1
inactive: viability [1] 98.3% | Potency [2]
active: Potency [4] 16.6 µM

CCn1c(=O)c(-c2ccc(-c3cncc(C)n3)cc2Cl)cc2cnc(NCCC3CCN(C)CC3)nc21
active: Potency [6] 1.18 µM
inactive: viability [1] 93.7% | viability (% of control) [3] 99.8% [at 5.12 µM] | viability (% of control) [5] 89.1% [at 5.12 µM]

C[C@H](Nc1nc(N[C@H](C)C(F)(F)F)nc(-c2cccc(Cl)n2)n1)C(F)(F)F
inactive: viability [1] 120% | Potency [2] | Potency [3] | Potency [4] | Potency [5]

CCOC(=O)c1ccc(C#Cc2ccc3c(c2)C(C)(C)CCS3)nc1
inactive: viability [1] 106% | Potency [3] | Potency [5]
active: Potency [6] 0.662 µM | Potency [4] 8.33 µM

CN(C(=O)CNC(=O)/C=C/c1cccc(Cl)c1)C1CCS(=O)(=O)CC1
active: Potency [1] 0.662 µM
inactive: Potency [2]

C=CCNc1c(O)cc2c(O)c1C[C@@H](C)C[C@H](OC)[C@H](O)[C@@H](C)/C=C(/C)[C@H](OC(N)=O)[C@@H](OC)/C=C\C=C(\C)C(=O)N2
active: Potency [1] 4.68 µM | Potency [6] 0.148 µM | Potency [3] 1.32 µM | Potency [4] 5.9 µM | Potency [5] 3.32 µM

O=C1OC(COc2ccccc2[N+](=O)[O-])CC1Cc1ccccc1 (stereo not given)
inactive: viability [1] 112% | Potency [2] | Potency [3] | Potency [4]

O=c1oc2cc(O)ccc2s1
inactive: viability [1] 106% | Potency [2] | Potency [3] | Potency [4] | Potency [5]

C=CC(=O)N[C@H]1CN(c2nc(Nc3cn(C)nc3OC)c3ncn(C)c3n2)C[C@@H]1F
inactive: viability [1] 87.8% | Potency [2]

N#Cc1ccc(N(Cc2ccc(Br)cc2)n2cnnc2)cc1
inactive: viability [1] 93.5% | Potency [3] | Potency [4] | Potency [5]
active: Potency [2] 16.6 µM

COc1cc(C)c(/C=C/C(C)=C/C=C/C(C)=C/C(=O)O)c(C)c1C
active: Potency [6] 5.9 µM | Potency [4] 1.86 µM
inactive: viability [1] 101% | Potency [3] | Potency [5]

CN(CCOc1ccc(-c2ccc3c(c2)OCO3)cc1C(C)(C)C)CC(=O)O
inactive: viability [1] 105% | Potency [2] | Potency [3] | Potency [5]

CC1=C(/C=C/C(C)=C/C=C/C(C)=C/C=C/C=C(C)/C=C/C=C(C)/C=C/C2=C(C)CCCC2(C)C)C(C)(C)CCC1
inactive: viability [1] 103% | Potency [3] | Potency [4] | Potency [5]
active: Potency [6] 23.5 µM

O=C1OC2(CCC(C(=O)Nc3ccn(-c4ccccc4F)n3)CC2)c2cnccc21 (stereo not given)
inactive: viability [1] 90.4%
active: Potency [6] 3.32 µM | Potency [4] 18.6 µM

CN(C)c1ccccc1CN1CCCN(Cc2ccccc2N(C)C)C1c1ccncc1
inactive: viability [1] 99.7% | Potency [2] | Potency [3] | Potency [4] | Potency [5]

Cc1cc(Nc2cc(N)ncn2)c(=O)n2c1C(=O)NC21CCCCC1
active: Potency [6] 8.11 µM
inactive: viability [1] 117% | Potency [3] | Potency [5]

C=CC[C@@H]1/C=C(\C)C[C@H](C)C[C@H](OC)[C@H]2O[C@@](O)(C(=O)C(=O)N3CCCC[C@H]3C(=O)O[C@H](/C(C)=C/[C@@H]3CC[C@@H](O)[C@H](OC)C3)[C@H](C)[C@@H](O)CC1=O)[C@H](C)C[C@@H]2OC
active: Potency [2] 23.5 µM | Potency [3] 26.3 µM | Potency [4] 18.6 µM
inactive: viability [1] 51.4%

CNC(=O)Cn1cc(-c2ccc3c(c2)C(F)CC32NC(=O)N(CC(=O)N(Cc3ccc(F)cc3)C(C)C(F)(F)F)C2=O)cn1 (stereo not given)
active: Potency [1] 3.72 µM | Potency [2] 0.0833 µM | Potency [3] 0.148 µM

Cc1cc(-c2ccc(CC(=O)Nc3ccc(-c4cccnc4)cc3)cc2)ccn1
active: Potency [1] 16.6 µM | Potency [6] 13.2 µM | Potency [4] 9.34 µM

NC1=N[C@@]2(c3cc(NC(=O)c4ccc(F)cn4)ccc3F)COC[C@H]2CS1
inactive: viability [1] 112% | Potency [2] | Potency [3] | Potency [4] | Potency [5]

O=C(NCc1ccccc1)[C@H](Cc1ccccc1)NC(=O)[C@H]1O[C@@H]1C(=O)NCCc1ccc(O)cc1
active: Potency [6] 23.5 µM
inactive: viability [1] 105% | Potency [3] | Potency [4] | Potency [5]

CC(C)(C)S(=O)(=O)c1ccc2nccc(Nc3n[nH]c4ccc(F)cc34)c2c1
active: Potency [3] 0.0012 µM | Potency [4] 10.5 µM
inactive: viability [1] 104% | Potency [2] | Potency [5]

CCn1c(=O)c2c(nc(/C=C/c3ccc(OC)c(OC)c3)n2C)n(CC)c1=O
inactive: viability [1] 107% | Potency [2] | Potency [3] | Potency [4] | Potency [5]

Nc1nc(OC(c2ccc(-c3cccc(F)c3)cc2)C(F)(F)F)cc(-c2ccc(C[C@@H](N)C(=O)O)cc2)n1 (stereo not given in full)
inactive: viability [1] 100% | Potency [6] | Potency [3] | Potency [4] | Potency [5]

FC(F)(F)c1ccc(CNc2ccc(Cc3c[nH]c4ncc(Cl)cc34)cn2)cn1
active: Potency [6] 0.934 µM
inactive: viability [1] 110% | Potency [3] | Potency [5]

C=CC(=O)N[C@H]1CCOC[C@H]1Nc1ncc2cc(-c3c(Cl)c(OC)cc(OC)c3Cl)ccc2n1
active: Potency [6] 18.6 µM
inactive: viability [1] 104% | Potency [3] | Potency [4] | Potency [5]

COc1nc(OCc2cccc(-c3ccccc3)c2C)ccc1CNCCNC(C)=O
active: Potency [1] 26.3 µM | Potency [6] 16.6 µM | Potency [3] 20.9 µM | Potency [4] 18.6 µM | Potency [5] 26.3 µM

CS(=O)(=O)c1ccc([C@@H](CC2CCCC2)C(=O)Nc2nccs2)cc1
inactive: viability [1] 79.4% | Potency [2] | Potency [3] | Potency [4]

CNc1nc(-c2ccc3c(N)n[nH]c3c2)cc(N2C[C@@H](C(=O)NC3CCCCC3)CC[C@H]2C)n1
active: Potency [7] 5.9 µM | Potency [6] 14.8 µM | Potency [2] 13.2 µM | Potency [3] 0.742 µM | Potency [4] 23.5 µM

Cc1ncc(NC(=O)c2cccc(C(F)(F)F)c2)cc1-c1cnc(OC2CCOCC2)c(N2CCOCC2)c1
active: Potency [7] 0.0833 µM | Potency [6] 16.6 µM | Potency [2] 6.61 µM | Potency [3] 8.33 µM | Potency [4] 11.8 µM

CCC(=O)OCC(=O)C1(OC(=O)CC)C(C)CC2C3CCC4=CC(=O)C=CC4(C)C3(F)C(O)CC21C (stereo not given)
inactive: Potency [7] | Potency [6] | Potency [2] | Potency [3] | Potency [4] | Potency [5]

c1ccc(-c2cc(CCC3CCNCC3)c3ccccc3n2)cc1
active: Potency [7] 20.9 µM | Potency [6] 20.9 µM | Potency [2] 20.9 µM | Potency [3] 26.3 µM | Potency [4] 20.9 µM | Potency [5] 26.3 µM

CN1CCN(Cc2ccc(Nc3ncc(Cl)c(Nc4ccccc4S(=O)(=O)N(C)C)n3)cc2)CC1
active: Potency [7] 0.191 µM | Potency [6] 0.0539 µM | Potency [2] 0.108 µM | Potency [3] 0.135 µM | Potency [4] 0.152 µM | Potency [5] 0.215 µM

CC(C)C[C@@H]1NC(=O)[C@@H](C(C)C)NC(=O)[C@@H]2CCCN2C(=O)[C@@H](CC(=O)O)NC(=O)[C@@H](Cc2c[nH]c3ccccc23)NC1=O (cyclo(L[dW][dD]P[dV]))
inactive: Potency [7] | Potency [6] | Potency [2] | Potency [3] | Potency [4] | Potency [5]

Nc1n[n+]([O-])c2ccccc2[n+]1[O-]
active: Potency [7] 18.6 µM | Potency [6] 13.2 µM | Potency [2] 16.6 µM | Potency [4] 18.6 µM
inactive: Potency [3]

N#Cc1ccc(Cn2cncc2CN2CCN(c3cccc(Cl)c3)C(=O)C2)cc1
active: Potency [7] 2.95 µM | Potency [6] 7.42 µM | Potency [2] 1.66 µM | Potency [3] 3.72 µM

CC1(C)CCC2(CC1)N[C@@H](C(=O)N[C@@H]1CC[C@@H](C(N)=O)OC1)[C@H](c1ccnc(Cl)c1F)[C@]21C(=O)Nc2cc(Cl)ccc21
active: Potency [7] 0.715 µM | Potency [6] 0.0715 µM | Potency [2] 0.16 µM | Potency [3] 0.201 µM | Potency [4] 0.358 µM | Potency [5] 0.637 µM

COC1(c2sc3c(N4CCOCC4)nc(-c4cnc(N)nc4)nc3c2C)COC1
active: Potency [7] 0.525 µM | Potency [6] 0.59 µM | Potency [2] 0.468 µM | Potency [3] 0.186 µM

Cc1cc(OCCCc2c3n(c4c(-c5c(C)nn(C)c5C)c(Cl)ccc24)[C@H](C)CN(c2cn(C)c4ccc(C(=O)O)cc24)C3=O)cc(C)c1Cl
active: Potency [7] 2.63 µM | Potency [6] 0.468 µM | Potency [2] 2.95 µM | Potency [3] 20.9 µM | Potency [4] 20.9 µM | Potency [5] 14.8 µM

O=C(NC[C@H](O)CO)c1ccncc1Nc1ccc(I)cc1F
active: Potency [7] 0.0332 µM | Potency [6] 5.9 µM | Potency [2] 0.468 µM | Potency [3] 0.372 µM | Potency [4] 0.525 µM
